In PMC5540273 (PLoS ONE, 2017):

Each compound was assayed on AKT1. Conditions: concentration: 1 μM, replicates: in singlicate; n = 1.
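Note: KINOMEscan kinase panel screen.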

SMILES	%Inh [%]
CN(C1=C(c2ccccc2)C(=O)NC1=O)c1ccccc1 [SB-334860]	0
Cc1cccc(-c2nc(Nc3ccc4ncsc4c3)c3ccccc3n2)n1 [GW867588]	12
NS(=O)(=O)CCc1cccc(Nc2nccc(-c3c(-c4cccc(NC(=O)c5c(F)cccc5F)c4)nn4ccccc34)n2)c1 [GSK336735]	0
CNc1ncnc2[nH]ncc12 [SKF-18355]	0
Cc1c2ccc(N(C)c3ccnc(Nc4cccc(S(N)(=O)=O)c4)n3)cc2nn1Cc1ccccc1.Cl.Cl [GW787226]	0
COc1ccc(CNC(=O)NC2CCN(c3ccnc(Nc4ccc(OC)cc4)n3)C2)cc1 (stereo not drawn) [GSK1379727]	0
Cc1nnc(-c2ccc3occ(-c4ccc(C(C)O)cc4)c3c2)o1 (stereo not drawn)	17
Fc1ccc(-c2nn3c(OCC(F)(F)F)cccc3c2-c2ccncc2)cc1 [GW514784]	0
O=C1Cc2cc(Nc3nc(NCc4cccc(S(=O)(=O)C(F)(F)F)c4)ncc3C(F)(F)F)ccc2N1	0
O=C(NCCNc1ccnc(Nc2ccc(F)cc2)n1)c1cc2ccccc2s1 [GSK1379874]	0
Nc1nccc(-c2c(-c3ccc(F)cc3)ncn2C2CCN(CC(F)(F)F)CC2)n1 [SB-236560]	0
Nc1nc(-c2ccc3c(N)n[nH]c3c2)cc(N2CCCC2)n1 [GSK2227430]	0
O=c1cc(N2CCOCC2)nc2n(Cc3cccc(Cl)c3Cl)c(C3CC3)nn12 [GSK2358994]	12
N#Cc1c(N2CCOCC2)sc(-c2ccn[nH]2)c1-c1ccc(Cl)cc1	0
NS(=O)(=O)c1cccc(-c2ccc3nccc(-c4cccc(S(N)(=O)=O)c4)c3c2)c1 [GW867253]	2
O=c1cc(N2CCOCC2)nc2n(Cc3cccc(F)c3)ccn12 [GSK2297430]	0
Cc1cccc(-c2nc(-c3ccc(S(C)(=O)=O)cc3)sc2-c2ccncc2)c1	0
COCCNC(=O)c1ccc(-c2cc(C(=O)NC3CC3)cc(F)c2C)cc1 [GW868318]	0
Cc1cn2c(=O)cc(N3CCOCC3)nc2n1Cc1cccc(Cl)c1Cl [GSK2334006]	0
COc1ccc(COc2cc(-n3cnc4ccccc43)sc2C(N)=O)cc1 [GSK1024304]	0
CN1c2ccc(NCc3ccc(F)cc3)cc2-c2c(cnn2C)S1(=O)=O	4
O=C(NOCC1CC1)c1ccc(F)c(F)c1Nc1ccc(I)cc1Cl	0

What follows are compounds tested on AKT2. Conditions: concentration: 1 μM, replicates: in singlicate; n = 1.

SMILES	%Inh [%]
N#Cc1ccc(-c2cc(-c3c[nH]nc3-c3ccccn3)ccn2)cc1 [GW693028]	0
O=C(Nc1n[nH]c2cc(-c3cccc(F)c3)ccc12)C1CC1 [SB-735464]	0
COc1cc2c(cc1OC[C@@H](O)CO)ncc1c3ccc(C#N)cc3[nH]c21	0
CCCCCc1nc2c(N)ncnc2n1CCCCC [SKF-97255]	0
Cc1cccc(Cn2ccn3c(=O)cc(N4CCOCC4)nc23)c1 [GSK2297542]	4
CCn1cnc2c(N)ncnc21 [GW345098]	0
Cn1ccc2ncnc(Oc3ccc(NC(=O)Nc4ccncc4)c(Cl)c3)c21	14
Cn1cc(-c2ccc3c(c2)CCN3C(=O)Cc2ccccc2Cl)c2c(N)ncnc21 [GSK2608885]	0
Cl.Nc1ncnc2occ(-c3ccc(NC(=O)Nc4cc(C(F)(F)F)ccc4F)cc3)c12 [SB-707548]	0
Cc1ccc(C(=O)NCC(N)=O)cc1-n1c(C)cc(OCc2ccc(F)cc2F)c(Br)c1=O	19
NCC(NC(=O)c1cc(-c2cn[nH]c2)c(-c2ccnc3[nH]ccc23)s1)c1ccccc1.O=C(O)C(F)(F)F.O=C(O)C(F)(F)F (stereo not drawn) [GSK1325775]	23
CN(C(=O)c1ccc(-c2cc(-c3c[nH]nc3-c3ccccn3)ccn2)cc1)C1CCOCC1 [GW810083]	0
Cc1nnc(-c2ccc(C)c(-c3ccc(C(=O)Nc4ccc(NS(C)(=O)=O)cc4)cc3)c2)o1 [GW702865]	12
CN(C1=C(c2ccccc2)C(=O)NC1=O)c1ccccc1 [SB-334860]	23
Cc1cccc(-c2nc(Nc3ccc4ncsc4c3)c3ccccc3n2)n1 [GW867588]	0
NS(=O)(=O)CCc1cccc(Nc2nccc(-c3c(-c4cccc(NC(=O)c5c(F)cccc5F)c4)nn4ccccc34)n2)c1 [GSK336735]	16
CNc1ncnc2[nH]ncc12 [SKF-18355]	0
Cc1c2ccc(N(C)c3ccnc(Nc4cccc(S(N)(=O)=O)c4)n3)cc2nn1Cc1ccccc1.Cl.Cl [GW787226]	0

SMILES	%Inh [%]
COc1ccc(CNC(=O)NC2CCN(c3ccnc(Nc4ccc(OC)cc4)n3)C2)cc1 (stereo not drawn) [GSK1379727]	0
Cc1nnc(-c2ccc3occ(-c4ccc(C(C)O)cc4)c3c2)o1 (stereo not drawn)	0
Fc1ccc(-c2nn3c(OCC(F)(F)F)cccc3c2-c2ccncc2)cc1 [GW514784]	0
O=C1Cc2cc(Nc3nc(NCc4cccc(S(=O)(=O)C(F)(F)F)c4)ncc3C(F)(F)F)ccc2N1	1
O=C(NCCNc1ccnc(Nc2ccc(F)cc2)n1)c1cc2ccccc2s1 [GSK1379874]	0
Nc1nccc(-c2c(-c3ccc(F)cc3)ncn2C2CCN(CC(F)(F)F)CC2)n1 [SB-236560]	0
Nc1nc(-c2ccc3c(N)n[nH]c3c2)cc(N2CCCC2)n1 [GSK2227430]	3
O=c1cc(N2CCOCC2)nc2n(Cc3cccc(Cl)c3Cl)c(C3CC3)nn12 [GSK2358994]	0
N#Cc1c(N2CCOCC2)sc(-c2ccn[nH]2)c1-c1ccc(Cl)cc1	0
NS(=O)(=O)c1cccc(-c2ccc3nccc(-c4cccc(S(N)(=O)=O)c4)c3c2)c1 [GW867253]	0
O=c1cc(N2CCOCC2)nc2n(Cc3cccc(F)c3)ccn12 [GSK2297430]	9
Cc1cccc(-c2nc(-c3ccc(S(C)(=O)=O)cc3)sc2-c2ccncc2)c1	20
COCCNC(=O)c1ccc(-c2cc(C(=O)NC3CC3)cc(F)c2C)cc1 [GW868318]	15
Cc1cn2c(=O)cc(N3CCOCC3)nc2n1Cc1cccc(Cl)c1Cl [GSK2334006]	26
COc1ccc(COc2cc(-n3cnc4ccccc43)sc2C(N)=O)cc1 [GSK1024304]	0
CN1c2ccc(NCc3ccc(F)cc3)cc2-c2c(cnn2C)S1(=O)=O	7
O=C(NOCC1CC1)c1ccc(F)c(F)c1Nc1ccc(I)cc1Cl	0
